The nature of the test: M. tuberculosis growth inhibition, HTS (AID 1259417).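 Also: bacteria grown with compound for 5 days at 37 °C.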 The note with it: stronger effect = higher value, concentration not given here.
Setting [1] is: M. tuberculosis DsRed fluorescence growth inhibition.
Where [2] appears, read: M. tuberculosis growth inhibition.

About 760 (69%) of roughly 1,100 compounds were called active. No rule for the calls is given here. The set was probably picked from earlier hits. The list shows a part of the results.

`O=C(OCc1ccc(F)cc1)c1ccc2ccccc2n1`: the inhibition reads like this: under setting [1], 3.6% (inactive); under setting [2], 5.51%.

For `Cc1ccccc1Nc1nc(NCc2ccco2)c2ccccc2n1`, the inhibition is, setting by setting: under setting [1], -6.74% (inactive); under setting [2], -22.5%.

As for `O=C(Nc1nnc(C2=COCCO2)o1)c1ccc(F)cc1`, the inhibition under setting [1] is 17.6% (inactive) and the inhibition under setting [2] was 29.2%.

Regarding `CCOC(=O)Cn1nnc(-c2ccc(OCc3ccccc3C)cc2)n1`, the inhibition runs as follows: under setting [1], 91.8% (active); under setting [2], 96.9%.

Consider `COC(=O)COc1ccc(NC(=O)COc2cccc(C)c2)cc1`, for which the inhibition reads like this: under setting [1], 68.1% (active); under setting [2], 90.9%.

Take `CCOC(=O)COc1cc2c3c(c(=O)oc2cc1C)CCCC3`: the inhibition is, setting by setting: under setting [1], 43% (active); under setting [2], 89.3%.

Consider `O=S(=O)(Nc1cc(Br)c(O)c2ccccc12)c1ccc(F)cc1`, for which the inhibition runs as follows: under setting [1], 3.24% (inactive); under setting [2], -11.2%.

For `Cc1ccc(C(=O)Nc2sc(C)c(C)c2C(N)=O)cc1I`, the inhibition is 3.89% (inactive) under setting [1] and -13.1% under setting [2].

On to `Cc1ccc(-n2cnc3cc(NCc4cccs4)ccc32)cc1`, for which the inhibition is 18.8% (active) under setting [1] and 35.4% under setting [2].

Take `O=C(Nc1nnc(-c2ccc3c(c2)CCCC3)o1)c1ccco1`: the inhibition by setting is: under setting [1], 9.46% (inactive); under setting [2], 22.5%.

For the compound `O=S1(=O)C=CC2ON=C(c3ccc(Cl)cc3)C21` (stereo unspecified), the inhibition under setting [1] is 100% (active) and the inhibition under setting [2] amounted to 98.3%.

With `COC(=O)C(C)Oc1ccc2cc(-c3ccc(OC)cc3)c(=O)oc2c1` (stereo unspecified), the inhibition was 66.3% (active) under setting [1] and 96.3% under setting [2].

In the case of `CC1=NN(c2nc3ccccc3s2)C(=O)C1Cc1cccc2ccccc12` (stereo unspecified), the inhibition reads like this: under setting [1], -2.3% (inactive); under setting [2], 21.1%.

Regarding `c1c2c(cc3sc(N4CCCC4)nc13)OCO2`, the inhibition reads like this: under setting [1], 100% (active); under setting [2], 99.8%.

Consider `CCc1cc(I)ccc1NC(=O)c1ccc([N+](=O)[O-])o1`, for which the inhibition is 98% (active) under setting [1] and 98.3% under setting [2].

For `Cc1ccc(C(=O)NCCSC(C)(C)C)cc1[N+](=O)[O-]`, the inhibition was -1.92% (inactive) under setting [1] and -26.5% under setting [2].

With `Cc1cc(C(=O)Oc2ccccc2)ccc1[N+](=O)[O-]`, the inhibition under setting [1] is 10.6% (active) and the inhibition under setting [2] amounted to 55.9%.

In the case of `COc1ccc(NC(=O)c2ccc(C#CC(C)(C)O)s2)cc1`, the inhibition under setting [1] is 58.8% (active) and the inhibition under setting [2] stood at 31.9%.

For the compound `CCC(=Nc1ccccc1O)C1=C(O)CC(c2ccccc2)CC1=O` (stereo unspecified), the inhibition by setting is: under setting [1], 98.9% (active); under setting [2], 98.8%.

For the compound `Nc1c2c(nc3sc4c(c13)CCCC4)CCCC2`, the inhibition under setting [1] is 99.7% (active) and the inhibition under setting [2] worked out at 101%.

Turning to `COc1ccc(Cl)cc1NC(=O)C(C)N1CCN(C/C=C/c2ccccc2)CC1` (stereo unspecified), the inhibition is -0.555% (inactive) under setting [1] and -22.8% under setting [2].

Take `O=C(Nc1nnc(-c2ccc3c(c2)CCCC3)o1)c1ccc(Cl)s1`: the inhibition runs as follows: under setting [1], 95.5% (active); under setting [2], 90.6%.

Regarding `CC(Sc1nnc(N)s1)C(=O)Nc1nc2c(s1)CCCC2` (stereo unspecified), the inhibition was 18.7% (inactive) under setting [1] and 26% under setting [2].

Consider `Cc1ccc(C(C)C)c(OCc2nn(CC(=O)c3ccc(OC(F)F)cc3)c3[n+]2CCCCC3)c1`, for which the inhibition reads like this: under setting [1], 100% (active); under setting [2], 99.1%.

`CCn1c(C=Cc2ccc([N+](=O)[O-])o2)nc2ccc(I)cc2c1=O`: the inhibition under setting [1] was 36.1% (active) and the inhibition under setting [2] was found to be 34.3%.

Turning to `CCOC(=O)c1c(NC(=O)c2cc(-n3cnnc3)ccc2Cl)sc2c1CCCC2`, the inhibition is, setting by setting: under setting [1], 37.7% (active); under setting [2], 36.2%.

Take `CCCc1cc2c(=O)c(-c3ccc4c(c3)OCCCO4)coc2cc1OCC(=O)OCC`: the inhibition is 62.8% (active) under setting [1] and 59.1% under setting [2].

Turning to `c1ccc(CCNc2nc(-c3ccccn3)cs2)cc1`, the inhibition under setting [1] was 87.2% (active) and the inhibition under setting [2] was determined as 86.6%.

Take `O=c1c2cc(Cl)ccc2oc2nc3n(c(=O)c12)CCCS3`: the inhibition under setting [1] is 99.1% (active) and the inhibition under setting [2] amounted to 98.2%.

As to `COc1cccc(NC(=O)CSc2nnc(-c3ccc(Br)cc3)o2)c1`, the inhibition under setting [1] is 17.3% (inactive) and the inhibition under setting [2] was 19.2%.

`O=C(Nc1ccc2c(c1)CCC2)c1ccc(Br)s1`: the inhibition was 25.5% (inactive) under setting [1] and 10.7% under setting [2].

As to `Cc1cc(C(C)(C)C)ccc1OCCOCCn1ccnc1`, the inhibition under setting [1] is 99.2% (active) and the inhibition under setting [2] is 100%.

With `CCc1ccc(OCC(=O)NNC(=O)c2cnccn2)c(Br)c1`, the inhibition runs as follows: under setting [1], 93.6% (active); under setting [2], 95.4%.

`NC(=O)c1c(NC(=O)c2cc(Cl)ccc2Cl)sc2c1CCCCCC2`: the inhibition reads like this: under setting [1], -5.89% (inactive); under setting [2], -25.5%.

As for `O=C(Nc1nnc(-c2ccccc2Cl)o1)c1cccc(Oc2ccccc2)c1`, the inhibition is, setting by setting: under setting [1], 94% (active); under setting [2], 93.2%.

Consider `Clc1ccc2c(c1)C1=C(C(c3ccncc3)O2)C(c2ccc(Br)cc2)n2ncnc2N1` (stereo unspecified), for which the inhibition under setting [1] is 96% (active) and the inhibition under setting [2] was determined as 93.9%.

As to `COc1ccc(C(=O)Oc2ccc(C(=O)OCc3ccccc3)cc2)cc1OC`, the inhibition runs as follows: under setting [1], 3.52% (inactive); under setting [2], -20.9%.

`COC(=O)c1ccc(N2C(=O)CC(N(CCc3ccccc3)C(=S)Nc3ccccc3)C2=O)cc1` (stereo unspecified): the inhibition is 2.64% (inactive) under setting [1] and -9.4% under setting [2].

For `CCc1c(C)sc(NC(=O)c2ccc(Br)cc2)c1C(N)=O`, the inhibition under setting [1] was 4.19% (inactive) and the inhibition under setting [2] turned out to be 7.97%.

In the case of `CC(C(=O)Oc1cccc2cccnc12)N1C(=O)C2C3C=CC(C4CC34)C2C1=O` (stereo unspecified), the inhibition under setting [1] was 100% (active) and the inhibition under setting [2] was 101%.

On to `COc1ccccc1N1C(=O)c2cccc3cc([N+](=O)[O-])cc(c23)C1=O`, for which the inhibition is 89.8% (active) under setting [1] and 95.8% under setting [2].

For `COc1ccc(CCNC(=O)c2ccc(C#CC(C)(C)O)s2)cc1`, the inhibition is, setting by setting: under setting [1], 92.7% (active); under setting [2], 80.8%.

Turning to `Cc1ccc(Nc2nnc(SCC(=O)Nc3cccnc3Cl)s2)cc1C`, the inhibition was 3.89% (inactive) under setting [1] and -3.4% under setting [2].
